Laboratory results published in PubChem BioAssay (NCI).
Values joined by “and” are separate entries in the source; they are usually repeats but may differ in a detail not shown here. Identical values can stand only once. About 83,000 compounds went through this panel and 20% of them were active in at least one assay; those are over-represented in the sample as a whole.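 96-well plates, one dose, 48 hours. Percent growth reported; active if below 10.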 Active and inactive are the calls of the source.

Experiments:
Assay in all cases: NCI-60 one-dose screen, 48 h (100 = growth as untreated, 0 = no growth, -100 = all killed)
Settings in all cases: 10 µM unless noted
SK-MEL-2 melanoma = system: SK-MEL-2 melanoma
EKVX NSCLC = system: EKVX NSCLC
SN12C renal = system: SN12C renal
UO-31 renal = system: UO-31 renal
TK-10 renal = system: TK-10 renal
ACHN renal = system: ACHN renal
CAKI-1 renal = system: CAKI-1 renal
A498 renal = system: A498 renal
CCRF-CEM leukemia = system: CCRF-CEM leukemia
MOLT-4 leukemia = system: MOLT-4 leukemia
SR leukemia = system: SR leukemia
RPMI-8226 leukemia = system: RPMI-8226 leukemia
OVCAR-8 ovarian = system: OVCAR-8 ovarian
OVCAR-5 ovarian = system: OVCAR-5 ovarian
SK-OV-3 ovarian = system: SK-OV-3 ovarian
IGROV1 ovarian = system: IGROV1 ovarian
HS 578T breast = system: HS 578T breast
NCI/ADR-RES ovarian = system: NCI/ADR-RES ovarian
OVCAR-3 ovarian = system: OVCAR-3 ovarian
OVCAR-4 ovarian = system: OVCAR-4 ovarian

Measured: growth

CN(C)CCNc1ccc2ncc(C#Cc3cncc(C(=O)Nc4ccc(CN5CCN(C)CC5)c(C(F)(F)F)c4)c3)n2n1
active: SK-MEL-2 melanoma 0.656% | EKVX NSCLC 7.33% | SN12C renal -9.94% | CAKI-1 renal 3.13% | CCRF-CEM leukemia 5.95% | MOLT-4 leukemia -9.54% | SR leukemia 0.232% | RPMI-8226 leukemia -11.2% | OVCAR-8 ovarian 1.03% | IGROV1 ovarian 0.103% | HS 578T breast -16.1%
inactive: UO-31 renal 77.8% | TK-10 renal 26.6% | ACHN renal 10.7% | A498 renal 87.7% | OVCAR-5 ovarian 11.4% | SK-OV-3 ovarian 45.1% | NCI/ADR-RES ovarian 76%

COc1cc(-c2nc(-c3ccccc3)[nH]c2-c2ccnc(NCCCNS(=O)(=O)c3ccc(C(F)(F)F)cc3)n2)ccc1Cl
9.32% (active) and 35.8% (inactive): SR leukemia
6.64% (active) and 21.7% (inactive): CCRF-CEM leukemia
inactive: SK-MEL-2 melanoma 74.8% and 43.8% | EKVX NSCLC 30% and 44.9% | SN12C renal 49.4% and 49.5% | UO-31 renal 46.5% and 35.4% | TK-10 renal 79.1% and 61.2% | ACHN renal 33.3% and 32.6% | CAKI-1 renal 31.2% and 35.4% | A498 renal 40% and 64.3% | RPMI-8226 leukemia 12.5% and 31.6% | OVCAR-8 ovarian 53.2% and 40.2% | OVCAR-5 ovarian 103% and 84.4% | SK-OV-3 ovarian 99.5% and 55.1% | IGROV1 ovarian 59.6% and 51.8% | OVCAR-3 ovarian 33.6% and 39.6% | HS 578T breast 58.8% and 71.9% | NCI/ADR-RES ovarian 13.8% and 32.4%
-4.06% (active) and 16.3% (inactive): MOLT-4 leukemia

C=C(C)[C@@H]1CC[C@]2(COP(=O)(OCC)OCC)CC[C@]3(C)[C@H](CC[C@@H]4[C@@]5(C)CC[C@H](OP(=O)(OCC)OCC)C(C)(C)[C@@H]5CC[C@]43C)[C@@H]12
active: RPMI-8226 leukemia -18.1%
inactive: SK-MEL-2 melanoma 67.9% | EKVX NSCLC 26.6% | SN12C renal 33.4% | UO-31 renal 22.6% | TK-10 renal 68.5% | ACHN renal 41.4% | CAKI-1 renal 35.2% | A498 renal 66.4% | CCRF-CEM leukemia 39.4% | MOLT-4 leukemia 27.8% | SR leukemia 30.2% | OVCAR-8 ovarian 40.5% | OVCAR-5 ovarian 84.3% | SK-OV-3 ovarian 77.2% | IGROV1 ovarian 74.5% | HS 578T breast 74.7% | NCI/ADR-RES ovarian 31.8%

NCCNC(=O)c1cccc(COc2ccccc2NC(=O)c2cc(Br)c(Br)[nH]2)c1
inactive: SK-MEL-2 melanoma 101% | EKVX NSCLC 89.9% | SN12C renal 92.6% | UO-31 renal 90% | TK-10 renal 89% | ACHN renal 101% | CAKI-1 renal 90.1% | A498 renal 81.1% | CCRF-CEM leukemia 17.9% | MOLT-4 leukemia 68.7% | RPMI-8226 leukemia 86.8% | OVCAR-8 ovarian 64.6% | OVCAR-5 ovarian 101% | OVCAR-4 ovarian 103% | IGROV1 ovarian 88% | OVCAR-3 ovarian 103% | HS 578T breast 100% | NCI/ADR-RES ovarian 96.7%
active: SR leukemia 8.3%

Cc1ccc(Nc2nc(SC(C)C)nc(-c3ccccc3)c2C#N)cc1
inactive: SK-MEL-2 melanoma 112% | EKVX NSCLC 81.7% | SN12C renal 95.8% | UO-31 renal 88.4% | TK-10 renal 82.1% | ACHN renal 88.4% | CAKI-1 renal 75.8% | A498 renal 62.3% | CCRF-CEM leukemia 81.7% | MOLT-4 leukemia 100% | SR leukemia 102% | RPMI-8226 leukemia 99% | OVCAR-8 ovarian 97% | OVCAR-5 ovarian 81.8% | OVCAR-4 ovarian 87.3% | IGROV1 ovarian 91% | HS 578T breast 87.8% | NCI/ADR-RES ovarian 92.2%

C=C(C=O)[C@@H]1CC[C@]2(C(=O)O)CC[C@]3(C)C(CC[C@@H]4[C@@](C)(CCC#N)[C@H](C(=C)C=O)CC[C@]43C)[C@@H]12 (some centres not stated)
active: CCRF-CEM leukemia 2.89% | MOLT-4 leukemia 5.55% | SR leukemia 0.41% | RPMI-8226 leukemia -8.52% | OVCAR-8 ovarian -9.95% | NCI/ADR-RES ovarian 5.79%
inactive: SK-MEL-2 melanoma 61.1% | EKVX NSCLC 100% | SN12C renal 66.4% | UO-31 renal 32.8% | TK-10 renal 128% | ACHN renal 51.8% | CAKI-1 renal 17.8% | A498 renal 96.9% | OVCAR-5 ovarian 127% | OVCAR-4 ovarian 18.7% | IGROV1 ovarian 14.6% | HS 578T breast 47.1%

C=C(C)[C@@H]1CC[C@]2(C(=O)NC3CCCCC3)CC[C@]3(C)[C@H](CC[C@@H]4[C@@]5(C)CC[C@H](N)C(C)(C)[C@@H]5CC[C@]43C)[C@@H]12
active: SR leukemia 1.36%
inactive: SK-MEL-2 melanoma 105% | EKVX NSCLC 90.7% | SN12C renal 102% | UO-31 renal 80.4% | TK-10 renal 124% | ACHN renal 104% | CAKI-1 renal 65.4% | A498 renal 118% | CCRF-CEM leukemia 79.4% | MOLT-4 leukemia 64.5% | RPMI-8226 leukemia 39% | OVCAR-8 ovarian 101% | OVCAR-5 ovarian 115% | SK-OV-3 ovarian 117% | IGROV1 ovarian 113% | OVCAR-3 ovarian 101% | HS 578T breast 95.8% | NCI/ADR-RES ovarian 97.5%

CCOC(=O)C(=O)Nc1ccc2c(ccn2C(=O)c2cccc(F)c2)c1
inactive: SK-MEL-2 melanoma 99.8% | EKVX NSCLC 82.8% | SN12C renal 101% | UO-31 renal 88.2% | TK-10 renal 97.6% | ACHN renal 80.2% | CAKI-1 renal 92.7% | A498 renal 84.2% | MOLT-4 leukemia 107% | SR leukemia 96.3% | RPMI-8226 leukemia 101% | OVCAR-8 ovarian 93.1% | OVCAR-5 ovarian 92.4% | OVCAR-4 ovarian 101% | IGROV1 ovarian 103% | HS 578T breast 94.4% | NCI/ADR-RES ovarian 100%
active: CCRF-CEM leukemia 2.8%

Cc1ccc(-c2csc(N/N=C/c3cccs3)n2)cc1
inactive: SK-MEL-2 melanoma 111% | EKVX NSCLC 65.2% | SN12C renal 100% | UO-31 renal 75.1% | TK-10 renal 151% | ACHN renal 90.4% | CAKI-1 renal 87.4% | A498 renal 116% | CCRF-CEM leukemia 91.9% | MOLT-4 leukemia 86.7% | SR leukemia 56.1% | RPMI-8226 leukemia 86.5% | OVCAR-8 ovarian 93.6% | OVCAR-5 ovarian 122% | IGROV1 ovarian 86.3% | OVCAR-3 ovarian 104% | HS 578T breast 105% | NCI/ADR-RES ovarian 92.7%

Cc1ccc2c(n1)C(=O)C(Cl)=C(Nc1cccc(C(=O)OC(C)(C)C)c1)C2=O
active: MOLT-4 leukemia 6.09% | SR leukemia 5.81%
inactive: SK-MEL-2 melanoma 115% | EKVX NSCLC 86.3% | SN12C renal 94.1% | UO-31 renal 78.4% | TK-10 renal 120% | ACHN renal 77% | CAKI-1 renal 77.7% | A498 renal 66.6% | CCRF-CEM leukemia 10.6% | RPMI-8226 leukemia 28% | OVCAR-8 ovarian 87.3% | OVCAR-4 ovarian 65.7% | SK-OV-3 ovarian 97.2% | IGROV1 ovarian 88.2% | OVCAR-3 ovarian 37.5% | HS 578T breast 102% | NCI/ADR-RES ovarian 93.9%

CCCCCCN1C=C/C(=C\C(=O)n2ccc3ccccc32)c2ccccc21
inactive: SK-MEL-2 melanoma 76% | EKVX NSCLC 36.3% | SN12C renal 67.6% | UO-31 renal 52% | TK-10 renal 114% | ACHN renal 66.3% | CAKI-1 renal 61% | A498 renal 97.5% | CCRF-CEM leukemia 54.8% | MOLT-4 leukemia 62% | SR leukemia 54.3% | RPMI-8226 leukemia 12.7% | OVCAR-8 ovarian 73.8% | OVCAR-4 ovarian 33.3% | SK-OV-3 ovarian 59.9% | IGROV1 ovarian 42.9% | OVCAR-3 ovarian 58.4% | HS 578T breast 84.9% | NCI/ADR-RES ovarian 84.7%

CSc1ccc(/C(=N/N=C(N)N)c2ccc(Cl)cc2)cc1
inactive: EKVX NSCLC 35.1% | UO-31 renal 10.1% | TK-10 renal 51.3% | ACHN renal 15% | CCRF-CEM leukemia 16.1% | MOLT-4 leukemia 13.4% | OVCAR-4 ovarian 57% | SK-OV-3 ovarian 24.7%
active: SK-MEL-2 melanoma -7.8% | SN12C renal 7.12% | CAKI-1 renal 3.83% | A498 renal -21.6% | SR leukemia -15.7% | RPMI-8226 leukemia 6.98% | OVCAR-8 ovarian -18.4% | IGROV1 ovarian 4.76% | HS 578T breast 4% | NCI/ADR-RES ovarian -3.46%

N#Cc1c(-c2cccs2)cc(-c2cnccn2)nc1SCC(=O)N/N=C/c1ccc(Cl)cc1
inactive: SK-MEL-2 melanoma 121% | EKVX NSCLC 93.5% | SN12C renal 104% | UO-31 renal 92.6% | TK-10 renal 130% | ACHN renal 102% | CAKI-1 renal 90.8% | A498 renal 87.1% | CCRF-CEM leukemia 87.6% | MOLT-4 leukemia 102% | SR leukemia 87.1% | RPMI-8226 leukemia 97.6% | OVCAR-8 ovarian 104% | OVCAR-4 ovarian 105% | SK-OV-3 ovarian 114% | IGROV1 ovarian 109% | OVCAR-3 ovarian 117% | HS 578T breast 103% | NCI/ADR-RES ovarian 102%

C#Cc1nc(C(=O)NCCCCCCC(=O)NO)cs1
active: SK-MEL-2 melanoma 8.08% | UO-31 renal -91.3% | TK-10 renal -14.2% | ACHN renal -86.5% | CAKI-1 renal -80.2% | A498 renal -95.1% | CCRF-CEM leukemia -41.4% | MOLT-4 leukemia -26.1% | SR leukemia 0.171% | RPMI-8226 leukemia -10.1% | IGROV1 ovarian -72.6% | HS 578T breast -3.14% | NCI/ADR-RES ovarian 2.01%
inactive: EKVX NSCLC 53.5% | SN12C renal 36.7% | OVCAR-8 ovarian 15.8% | OVCAR-4 ovarian 25.8% | SK-OV-3 ovarian 29.2%

CCOC(=O)C1=C(C)NC(C)=C(C(=O)OCc2ccccc2)C1c1cccc(C#N)c1 (configuration not stated)
inactive: SK-MEL-2 melanoma 24.9% | EKVX NSCLC 37.1% | SN12C renal 36.5% | UO-31 renal 43.8% | TK-10 renal 83.7% | ACHN renal 47.1% | CAKI-1 renal 32.4% | CCRF-CEM leukemia 25.5% | MOLT-4 leukemia 31.5% | SR leukemia 21.7% | RPMI-8226 leukemia 32.3% | OVCAR-8 ovarian 48% | OVCAR-4 ovarian 71.5% | SK-OV-3 ovarian 75.1% | IGROV1 ovarian 42.1% | OVCAR-3 ovarian 23.6% | HS 578T breast 40.2% | NCI/ADR-RES ovarian 22.7%
active: A498 renal -4.45%
